GALK inh: qHTS Assay for Inhibitors of Human Galactokinase (GALK); P51570; Purified GALK, Kinase-Glo residual ATP luminescence; Potency, µM (highest dose often 57.5 µM), for inactives: at the top dose activity change, negative = inhibition, usual class: inhibitors; hit rate 0.007% among 270,000; AID 1868, 2009; also: potency is read from the fitted curve at half-maximal effect; % is scaled to controls: 0 for no effect and ±100 for the full control effect
Target sequence (P51570 whole entry, looked up): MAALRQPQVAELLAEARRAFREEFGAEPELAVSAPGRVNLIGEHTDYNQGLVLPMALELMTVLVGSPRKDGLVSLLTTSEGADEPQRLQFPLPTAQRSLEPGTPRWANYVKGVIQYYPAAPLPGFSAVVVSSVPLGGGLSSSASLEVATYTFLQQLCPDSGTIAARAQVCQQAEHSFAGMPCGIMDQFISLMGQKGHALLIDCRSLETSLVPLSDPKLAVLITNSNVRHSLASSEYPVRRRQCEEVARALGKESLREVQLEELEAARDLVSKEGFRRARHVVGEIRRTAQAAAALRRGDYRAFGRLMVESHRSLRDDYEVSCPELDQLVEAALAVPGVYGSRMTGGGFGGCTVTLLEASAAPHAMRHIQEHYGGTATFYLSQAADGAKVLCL
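GALK at 5 nM final was combined with compound, 35 uM ATP and 100 uM galactose in HEPES pH8.0 with MgCl2 and DTT. The reaction ran one hour at room temperature before luminescent ATP detection.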
PLK1 PBD inh: qHTS for Inhibitors of PLK1-PDB (polo-like kinase 1 - polo-box domain): Primary Screen; Serine/threonine-protein kinase PLK1 (Homo sapiens), P53350; Plk1 PBD binding of FITC phosphopeptide, fluorescence polarization; Potency, µM, inactives show max response, negative = inhibition, most hits filed as inhibitors; hit rate 2.8% among 360,000; also: potency is read from the fitted curve at half-maximal effect; series mostly up to about 57 µM; % is scaled to controls: 0 for no effect and ±100 for the full control effect; nearly all actives have a fitted effect of over 65% in size
FBPA coupling cs: qHTS Assay for Inhibitors of Fructose-1,6-bisphosphate Aldolase from Giardia Lamblia: Coupling assay counterscreen. AID 2472, 2010. coupling enzyme system counterscreen, AmpLite Red fluorescence. hit rate 0.67% among 290,000. activity change, negative = inhibition, % at 58.2 µM, hits read low; in the data active = activity change below about -30%; also: % is scaled to controls: 0 for no effect and ±100 for the full control effect
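Compounds tested against the coupling enzymes alone at 57.5 uM final; readout was AmpLite Red fluorescence (525/598 nm) after 20 min at RT.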
VDR inh: Inhibitors of the vitamin D receptor (VDR): qHTS; Vitamin D3 receptor (Homo sapiens), P11473; VDR-SRC2-3 peptide fluorescence polarization, 2 h; Potency, µM, inactives show max response, negative = inhibition, hits mostly inhibitors; hit rate 0.93% among 400,000; AID 504847, 2011; also: potency is read from the fitted curve at half-maximal effect; % is scaled to controls: 0 for no effect and ±100 for the full control effect
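Two reagent solutions held at 4 deg C in the dark were dispensed, compounds pinned at 23 nl, and the mixture incubated 2 h at room temperature. Read-out: fluorescence polarization of VDR–SRC2-3 peptide binding.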
USP1-UAF1 inh: Inhibitors of USP1/UAF1: Primary Screen | hit rate 0.23% among 390,000 | Ubiquitin carboxyl-terminal hydrolase 1 (Homo sapiens), O94782 | recombinant USP1/UAF1, Ub-Rhodamine cleavage fluorescence | AID 743255, 2014 | Potency, µM (highest dose often 57.1 µM), inactives show at the top dose activity change, negative = inhibition, hits mostly inhibitors; also: potency is read from the fitted curve at half-maximal effect; % is scaled to controls: 0 for no effect and ±100 for the full control effect; nearly all actives have a fitted effect of over 60% in size
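In this screen, compounds sit with the deubiquitinase complex (1nM) for 15 min at room temperature before Ub-Rho is added at 150nM final. Fluorescence rise is then followed for 6 reads every 60 seconds.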
USP2a inh: qHTS Assay for Inhibitors of Ubiquitin-specific Protease USP2a Using CHOP2 as the Reporter. USP2 core, Ub-CHOP2 coupled fluorogenic reporter, 485/531. Potency, µM (doses to about 38.3 µM), for inactives: at the highest dose activity change, negative = inhibition, hits mostly inhibitors. hit rate 0.01% among 330,000;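 also: potency is read from the fitted curve at half-maximal effect; plate controls were DMSO wells for no effect and full inhibition by NEM control for full effect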
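Deubiquitinase activity read as fluorescence (485/531 nm) after Ub-CHOP2 cleavage activates the enterokinase reporter on its substrate; USP2 core 10nM, Ub-CHOP2 and substrate 25nM each, 30min compound preincubation then 60min RT; data normalized to NEM, curves fitted.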
USP1 UbRho: Inhibitors of USP1/UAF1: Hit Validation in Primary Assay | shares compounds with VDR inh | Ub-Rhodamine cleavage, fluorescence kinetic read | Potency, µM (highest dose often 56.8 µM), inactives show top-dose activity change, negative = inhibition, usual class: inhibitors | hit rate 50% among 50 | AID 540327, 2011
VDR inh confirm: qHTS for Inhibitors of the vitamin D receptor (VDR): Hit Validation in Primary Screen. VDR-coactivator inhibition assay, qHTS confirmation. shares compounds with VDR inh. Potency, µM, hits mostly inhibitors. hit rate 89% among 840; also: potency is read from the fitted curve at half-maximal effect
VDR FP fluor: qHTS for Inhibitors of the vitamin D receptor (VDR): Hit Validation using a Fluorescein Assay; shares compounds with VDR inh; VDR-coactivator binding, fluorescein fluorescence polarization; Potency, µM (top dose mostly 57.1 µM), for inactives: at the top dose activity change, negative = inhibition, usual class: inhibitors; hit rate 48% among 840; AID 602200, 2012; also: potency is read from the fitted curve at half-maximal effect
VDR bla: qHTS for Inhibitors of the vitamin D receptor (VDR): Hit Validation using a Beta-Lactamase Assay; Potency, µM (top dose mostly 46.1 µM), for inactives: top-dose activity change, negative = inhibition, hits mostly inhibitors; hit rate 23% among 840; shares compounds with VDR inh; VDR beta-lactamase reporter cells, FRET ratio; cells co-treated with VDR agonist LG190178; AID 602202, 2012; also: potency is read from the fitted curve at half-maximal effect; % is scaled to controls: 0 for no effect and ±100 for the full control effect
VDR viability: qHTS for Inhibitors of the vitamin D receptor (VDR): Hit Validation using a Cytotoxicity Assay; shares compounds with VDR inh; cytotoxicity counter-screen, cell viability, qHTS; Potency, µM (doses to about 48.3 µM), inactives show top-dose activity change, negative = cytotoxicity, usual class: cytotoxic; hit rate 18% among 840; AID 602204, 2012;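 also: potency is read from the fitted curve at half-maximal effect; plate controls were DMSO for no effect and high-concentration cycloheximide for full effect; nearly all actives have a fitted effect of over 75% in size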
Active calls of the source: *; ? = inconclusive; . = no result given. Only some compounds are listed: those with a hit (about 3.2% of all), similar ones and a draw of the others. Unless noted, calls follow the shape of the dose curve; as a rule, active = well fitted curve in the direction sought with a large enough effect; inconclusive = small, poorly fitted or top-dose-only effect, or another doubt; inactive = no such curve, though single readings can be large; an effect the other way counts as inactive or inconclusive.

SMILES	GALK inh	PLK1 PBD inh	FBPA coupling cs	VDR inh	USP1-UAF1 inh	USP2a inh	VDR inh confirm	VDR FP fluor	VDR bla	VDR viability	others
CCc1nnc(NC(=O)C(NS(=O)(=O)c2ccccc2)C(C)C)s1 (stereo unspecified)	.	-8%	.	.	-17%	.	.	.	.	.
Cc1ccc(C)c(S(=O)(=O)Nc2ccccc2C(=O)Nc2ccccc2N2CCOCC2)c1	-1%	?	3	-4%	-8%	5%	.	.	.	.
Cc1cccc2c1N(Cc1ccccc1OCCC(C)C)C(=O)C2=O	.	.	.	22µM*	?	.	22*	10µM*	-9%	-19%
Cc1ccccc1OCc1nnc(SCC(=O)Nc2ccc3nc(SCC(=O)Nc4ccccc4)sc3c2)n1C	.	-5%	2	-22%	-6%	-2%	.	.	.	.
O=C(O)CN1C(=O)/C(=C\C(Br)=C\c2ccccc2)SC1=S	-2%	6µM*	-20	35µM*	-12%	10%	?	18%	?	?
CCOC(=O)c1sc(=S)n(-c2cc(OC)ccc2OC)c1N	1%	2.7µM*	4	20µM*	-9%	-1%	27*	3.5µM*	17%	-27%
O=C(NN=Cc1ccc(O)c(O)c1)c1ccccc1	.	5%	.	.	.	.	.	.	.	.
O=C1NC(=O)/C(=C/c2ccc(-c3ccc(F)cc3O)o2)S1	.	.	.	13µM*	.	.	.	.	.	.	USP1 UbRho=53µM*
COC(=O)c1ccccc1NC(=O)CSc1nc2sc3c(c2c(=O)[nH]1)CCCC3	.	.	.	14µM*	14%	.	?	4µM*	3%	4%
O=C(O)CSc1cc(NS(=O)(=O)c2cccc([N+](=O)[O-])c2)c2ccccc2c1O	?	1.5µM*	-40*	?	18µM*	9%	5*	2.5µM*	?	?
CCOC(=O)c1c(NC(=O)CSc2nnnn2-c2ccc(OC)cc2)sc(C)c1C	0%	2.1µM*	-8	18µM*	-18%	4%	?	?	7%	24%
COC(=O)c1sc(=S)n(-c2cc(F)ccc2F)c1N	-1%	13µM*	1	79µM*	-11%	1%	19*	?	28%	22%
CCOc1ccccc1NC(=O)c1nc(S(=O)(=O)Cc2cccc(C)c2)ncc1Cl	1%	?	.	16µM*	-3%	0%	8.4*	?	3.3µM*	7.3µM*
Nc1ccc(-c2nc3ccc(-c4nc5ccc(N)cc5[nH]4)cc3[nH]2)cc1	.	.	1	2%	.	.	.	.	.	.	USP1 UbRho=?
CCOC(=O)c1ccc(S(=O)(=O)Nc2cc(S(=O)(=O)N3CCOCC3)ccc2O)cc1	.	5.3µM*	.	45µM*	?	0%	8.4*	?	0%	3%
COc1ccc(Oc2ncc3nc(-c4ccc(Cl)cc4)c(=O)n(CCC#N)c3n2)cc1	.	.	0	2%	.	.	.	.	.	.
O=[N+]([O-])c1cc(S(=O)(=O)N2CCCC2)ccc1O	-1%	-13%	7	0%	-17%	2%	.	.	.	.
CCc1ccc(-c2cn(-c3nc(C)cc(C)n3)c(=N)o2)cc1	-1%	0%	4	-4%	-14%	2%	.	.	.	.
CC(C)c1nnc(NC(=O)c2nc(S(=O)(=O)Cc3ccc(F)cc3)ncc2Cl)s1	5%	-22%	.	10µM*	-20%	3%	7.5*	3.5µM*	16µM*	10µM*
CCOC(=O)/C(C#N)=C\c1ccc(OC)c(OC)c1	2%	-16%	2	0%	-6%	4%	.	.	.	.
O=C(Oc1ccccc1/C=C\C(=O)c1cc2ccccc2o1)c1ccccc1	-3%	-11%	-1	?	-25%	0%	4*	?	?	-11%
COc1cccc2c1C(=O)c1c(O)c3c(c(O)c1C2=O)C[C@](O)(C(C)=O)C[C@H]3O[C@@H]1C[C@H](N)[C@H](O)[C@H](C)O1	.	.	-9	4%	.	.	.	.	.	.	USP1 UbRho=18µM*
Cc1ccc(C(=O)/C=C/c2ccc3ncccc3c2)cc1	2%	-8%	0	22µM*	?	-5%	12*	?	?	?
O=C(Cc1ccccc1)NN=Cc1ccccc1	.	1%	.	-6%	-8%	.	.	.	.	.
CCCCNc1c(-c2ccc(OC)c(SC3CCCCC3)c2)nc2cc(C)ccn12	.	-11%	.	-12%	-17%	-11%	.	.	.	.
O=C(NCc1cccnc1)/C(=C\c1ccc(-c2ccc(Cl)c(Cl)c2)o1)S(=O)(=O)c1ccccc1	-2%	-29%	-4	40µM*	-12%	-3%	15*	?	12µM*	15µM*
C=C(C)c1cccc(C(C)(C)NC(=O)NCc2cccnc2)c1	0%	-14%	0	-16%	-6%	1%	.	.	.	.
CCOC(=O)N1C(=O)[C@@](CC)(c2ccccc2)N1C(=O)OCC	.	13µM*	2	79µM*	?	3%	21*	-23%	5%	?
Cc1ccc(/C=N/n2nnnc2N)cc1[N+](=O)[O-]	-2%	-29%	2	-11%	-7%	4%	.	.	.	.
